Only some compounds are listed: those with a hit (about 4% of all), similar ones and a draw of the others.
CF NFkB inh – inhibitors of cystic fibrosis induced NF-kB | 0.86% of 360,000 active | KKLEB NF-kB-GFP reporter, PAF-induced, GFP fluorescence overnight | inhibition, % at 5 µM;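 active = at least 50% inhibition at 5 µM, scaled per plate between neutral and stimulator controls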;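 also: PAF is a Pseudomonas aeruginosa culture filtrate used as stimulus; plate controls were PAF-stimulated DMSO wells for no effect and unstimulated DMSO wells for full effect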
TWEAK-Fn14 inh – blocks TWEAK-Fn14 interaction in a reporter cell assay | TWEAK-stimulated Fn14 reporter cells, luciferase luminescence, 8 h | inhibition, % at 10 µM | 2% of 360,000 active; in the data active = inhibition above about 50%
TROY NFkB inh – inhibitors of TROY-dependent NF-kB signaling; Q293 LMP1-TROYcd NF-kB luciferase reporter, 4 h; inhibition, % at 10 µM; 0.98% of 360,000 active; AID 1347056;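 active = compounds whose plate-normalised and pattern-corrected inhibition of the luciferase reporter signal at the single screening dose is 50% or more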
HIF-2a block – inhibitors of HIF-2a; 0.72% of 360,000 active; 786-0 RCC cells HIF-2a reporter, luciferase luminescence, overnight; inhibition, % at 18.8 µM;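 active = inhibition of the luminescence signal of 40% or more relative to plate controls, in a single-dose primary screen at 18.75 µM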
Peg3 prom inh – reduces Peg3 promoter-driven luciferase expression in HeLa; HeLa PEG-Prom luciferase reporter, luminescence, overnight; inhibition, % at 20 µM; 1.7% of 360,000 active; AID 588405;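 active = inhibition of at least 50% at 20 µM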
KKLEB cytotox – CF airway cell cytotoxicity counter-screen. KKLEB CF airway cells viability, ATPlite luminescence, overnight; stronger effect = lower value; cells stimulated with P. aeruginosa culture filtrate. activity change (cytotoxicity), % at 5 µM. 0.36% of 360,000 active;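 active = corrected activity change at or below -50% at 5 µM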
Active calls of the source: *; nt = no result given; ! = not confirmed by another sample.

SMILES	CF NFkB inh	TWEAK-Fn14 inh	TROY NFkB inh	HIF-2a block	Peg3 prom inh	KKLEB cytotox
Cc1nonc1OCCNc1ccc([N+](=O)[O-])cc1[N+](=O)[O-]	0.4	1.7	6.7	3.7	64.6*	0.4
COc1cccc(CNCCSc2nnnn2C)c1	11.1	2.7	-7.9	18.1	-8.5	-6.5
CCOC(=O)N1CCN(S(=O)(=O)c2ccc(C(=O)Nc3sc4c(c3C(N)=O)CCN(CC)C4)cc2)CC1	21.9	-4.1	-8.6	-8.2	76.1*	-7.4
O=C(NCCc1ccccc1)c1cccc2c1C(=O)c1ccc(N3CCOCC3)cc1S2(=O)=O	-0.3	-0.7	-18.9	-9.2	-6.8	-17.2
O=C(O)C1C2CCCCC2=C2CCCCC2C1C(=O)O (stereo not given)	19.3	2.7	1.9	23.5	53.1*	-13.7
Cc1cc(O)cc(O)c1C=NCc1ccco1	2.5	29.6	-4.3	17.3	12.0	-3.5
CCc1ccc(/C=C2\SC(=S)N(CCCC(=O)NCCCN3CCOCC3)C2=O)cc1	10.4	-26.5	17.8	82.7*	83.6*	-7.8
CCC(C)(C)C1CCc2c(sc(NC(=O)c3ccoc3C)c2C(N)=O)C1 (stereo not given)	-2.3	16.8	62.9*	30.5	6.1	-1.1
COC(=O)c1cc(=O)n(Cc2ccc3c(c2)OCO3)c(=Nc2ccccc2)s1	16.0	30.4	-6.8	16.3	17.0	0.6
CCOC(=O)CN/C=C(\C#N)c1ccccc1	11.4	-8.3	-12.4	5.6	-0.2	0.1
O=C1/C(=C\c2cccc([N+](=O)[O-])c2O)SC(=S)N1Cc1ccccc1	26.7	69.0*	49.8	-30.1	55.5*	-5.8
COc1ccc(-c2noc(CCC(=O)NC3CCCCC3)n2)cc1	12.6	-8.9	-4.1	-41.2	-35.4	-9.2
Cc1ccc(N(CC(=O)N/N=C/c2cccc(Br)c2)S(C)(=O)=O)cc1	-13.1	11.7	-6.2	7.5	-1.4	2.7
Cc1cc(NC(=O)Cn2cc([N+](=O)[O-])cn2)no1	18.1	-4.0	88.2*	2.0	-6.8	-2.6
Cc1ccc2cc(C)c3nnc(SCC(=O)NCc4ccco4)n3c2c1	-8.0	51.8*	-13.0	-10.7	12.9	21.2
CC(=O)c1c(C)[nH]c(C(=O)Nc2ccc(C)c(S(=O)(=O)Nc3ccc(C)cc3C)c2)c1C	-28.7	46.9	58.4*	14.9	25.6	3.1
O=c1[nH]c(C2CCCN(S(=O)(=O)c3ccccc3)C2)nc2c1nnn2Cc1ccc2c(c1)OCCO2 (stereo not given)	12.2	-13.4	8.3	29.6	34.0	-2.1
COc1ccc(/C=C/C(=O)c2ccc(O)cc2)cc1COc1ccc(F)cc1	-7.4	54.6*	4.5	21.8	-25.3	-23.9
CC(C)N1CCN(C(=O)c2ccc(OC3CCN(CCc4ccccc4)CC3)cc2)CC1	-21.4	-18.3	1.6	-16.9	-11.1	10.0
O=C(COc1ccc(Cl)cc1Cl)NC(=O)N1CCCCC1	20.9	61.2*	0.3	-111.1	-266.7	-18.1
COc1ccc(CNC(=O)c2cccc3c(-c4ccc(F)c(F)c4)coc23)cc1OC	-33.7	64.2*	45.1	-0.3	19.2	5.1
O=C(NC1CCCCC1)c1sc(=S)n2c1[nH]c(=O)c1ccccc12	49.7	-12.1	60.1*	3.6	29.3	-25.7
CC(OC(=O)CCC(=O)c1cccs1)C(=O)NC1CCCCC1C (stereo not given)	2.3	-8.6	0.6	-45.5	-30.8	3.5
OC(CNCCc1ccccc1)COc1ccc(OCC(O)CNCCc2ccccc2)cc1 (stereo not given)	3.3	-27.3	-21.8	13.5	102.1*	-1.9
Cc1cccc(Cc2cnc(N3C(=N)SC(C)C3=O)s2)c1 (stereo not given)	0.1	-27.1	67.4*	-11.0	14.3	7.1
SMILES	CF NFkB inh	TWEAK-Fn14 inh	TROY NFkB inh	HIF-2a block	Peg3 prom inh	KKLEB cytotox
CCOc1ccccc1CNc1ncnc2ccc(-c3c(C)noc3C)cc12	-107.8	82.4*	62.0*	-14.3	-20.4	-25.0
CCC(=C(c1ccccc1)c1ccc(OCCN(C)C)cc1)c1ccccc1	-10.6	11.5	-2.0	1.8	6.8	-4.7
Cc1ccc(CNC(=O)CSc2c3c(nc4ccc(Cl)cc24)CCCC3)o1	32.3	-7.5	-17.1	24.1	25.5	-16.5
O=C(CSc1nc(C2CC2)nc2ccccc12)Nc1ccccc1	38.5	8.6	12.8	7.6	24.9	-14.7
c1ccc(-c2nnnc3ccccc23)cc1	9.2	-14.3	0.7	14.3	-4.3	-9.1
S=C(NCCCc1cnc[nH]1)NCCCN(Cc1ccccc1)c1ccc(Br)cn1	14.3	-28.1	3.9	3.4	46.1	-5.0
COc1cccc(-c2nc3ccccc3s2)c1	-4.0	28.2	-25.0	-189.0	-195.0	-9.1
Cc1ncc(CO)c2c1Oc1nc(-c3ccccc3)nc(SCC(=O)N3CCOCC3)c1C2	14.0	-17.1	12.7	10.4	79.9*	-14.9
Cc1ccc(NC2=Nc3ccccc3CS2)cc1	-24.2	73.7*	31.9	-112.8	-125.3	-18.3
O=C(C[C@H]1C/C=C\C[C@H](NC(=O)OCC2c3ccccc3-c3ccccc32)C(=O)O[C@H](c2ccccc2)CNC1=O)N[C@H](CO)Cc1ccccc1	86.5*	-54.3	-6.8	7.3	87.5*	-95.5*
O=C(c1ccccc1F)N1CCN(C(=O)C2CC2)CC1	-14.7	2.2	23.1	12.0	16.4	18.5
O=S(=O)(c1ccccc1)N1CCN(c2cc(-c3ccccc3)nc3ncnn23)CC1	14.7	70.3*	32.3	10.3	14.5	9.1
CN(c1ccccc1)S(=O)(=O)c1ccc(C(=O)N2CCc3ccccc3C2)cc1	0.4	6.4	8.6	10.8	17.2	-3.4
O=C(Cc1ccccc1F)Nc1nc(-c2ccc(F)c(F)c2)cs1	-24.1	22.5	72.0*	-254.9	-114.6	7.9
CCC[C@H](N[C@@H](C)C(=O)N1[C@H](C(=O)O)C[C@@H]2CCCC[C@@H]21)C(=O)OCC	5.9	-0.9	-7.5	6.8	-5.4	-11.3
O=C(Nc1ccc(F)cc1)C(c1cccc(F)c1)N1CCN(c2ccncc2)CC1 (stereo not given)	nt	nt	nt	-22.0	nt	nt
O=[N+]([O-])CC(c1ccc(F)cc1)c1c[nH]c2ccccc12 (stereo not given)	12.1	26.7	4.3	23.9	55.0*	-8.5
CC1CN(C(=O)C2CCCCC2)C(C)CN1C(=O)C1CCCCC1 (stereo not given)	5.8	6.1	4.2	4.9	5.5	-5.3
C(=N\n1cnnc1)/c1ccc(N2CCOCC2)s1	-6.9	1.1	12.5	5.8	2.0	-2.2
COc1ccccc1-c1c(C)c(C)nc(N)c1C#N	8.3	-1.5	-10.0	9.0	11.4	-7.5
